Hit rate of the full screen: of about 39,000 compounds, about 3,300 (8.5%) were called active. Only a selection was taken, and actives are over-represented in it overall.

For this assay, the system named is HepG2. As to the kind of experiment: cytotoxicity call (relative viability < 0.9). The note with it: 10 µM.
Consider `C[C@@H]1CCCCO[C@@H](CN(C)Cc2ccc(C(F)(F)F)cc2)[C@H](C)CN([C@H](C)CO)C(=O)c2cc(NC(=O)C3CCCCC3)ccc2O1`, for which the cytotoxicity call was “inactive”.
Take `C[C@@H]1CN([C@@H](C)CO)C(=O)c2cccc(N(C)C)c2O[C@@H]1CN(C)S(=O)(=O)c1ccc(Cl)cc1`: the cytotoxicity call is “inactive”.
The result for `COC(=O)C(CCCN1C(=O)c2ccccc2C1=O)(NC(C)=O)c1nn[nH]n1` (centres undefined) reads “active”; that for `C[C@H]1CN([C@@H](C)CO)C(=O)c2cccc(NC(=O)Nc3cccc4ccccc34)c2O[C@H]1CN(C)Cc1ccc2c(c1)OCO2`, “inactive”.
Take `C[C@H]1CCCCO[C@H](CN(C)S(=O)(=O)c2cccs2)[C@@H](C)CN([C@@H](C)CO)C(=O)c2cc(NC(=O)Nc3ccc(C(F)(F)F)cc3)ccc2O1`: the cytotoxicity call was “inactive”.
For `C[C@@H]1CN([C@H](C)CO)C(=O)Cc2cc(NC(=O)C3CCCCC3)ccc2O[C@H]1CN(C)Cc1ccc(C(F)(F)F)cc1`, the cytotoxicity call is “inactive”.
Take `O=C1/C(=C/c2cn(-c3ccccc3)nc2-c2ccc(OCc3ccccc3)cc2)SC(=S)N1CCS(=O)(=O)O`: the cytotoxicity call is “inactive”.
Regarding `C[C@H](CO)N1C[C@H](C)[C@H](CN(C)C(=O)Nc2cccc3ccccc23)OCCCC[C@H](C)Oc2ccc(NC(=O)NC3CCCCC3)cc2C1=O`, the cytotoxicity call is “active”.
As for `CC(C)NC(=O)Nc1ccc2c(c1)C(=O)N([C@H](C)CO)C[C@@H](C)[C@H](CN(C)C(=O)Nc1ccc(C(F)(F)F)cc1)OCCCC[C@@H](C)O2`, the cytotoxicity call was “inactive”.
As for `O=C(CCCCCCC(=O)Nc1ccc([C@@H]2O[C@H](CSc3nc(-c4ccccc4)c(-c4ccccc4)o3)C[C@H](c3ccccc3)O2)cc1)NO`, the cytotoxicity call is “inactive”.
Regarding `C[C@@H]1CN([C@H](C)CO)C(=O)Cc2cc(NC(=O)CCC(F)(F)F)ccc2O[C@@H]1CN(C)Cc1ccc(C(=O)Nc2ccccc2N)cc1`, the cytotoxicity call is “inactive”.
For the molecule `CC(C)NC(=O)N(C)C[C@H]1OCc2cn(nn2)CCCC(=O)N([C@@H](C)CO)C[C@@H]1C`, the cytotoxicity call is “inactive”.
For the molecule `COCC#Cc1ccc2c(c1)O[C@H](CN(C)C(=O)Nc1ccccc1F)[C@H](C)CN([C@H](C)CO)S2(=O)=O`, the cytotoxicity call was “inactive”.
Regarding `[O-][n+]1onc2c1CCc1c-2nn(-c2ccccc2)[n+]1[O-]`, the cytotoxicity call was “inactive”.
With `NCc1ccno1`, the cytotoxicity call is “inactive”.
Regarding `Cc1cccc(CN(C)C[C@@H]2Oc3ncc(-c4cccc(C(F)(F)F)c4)cc3C(=O)N([C@H](C)CO)C[C@@H]2C)c1`, the cytotoxicity call is “inactive”.
In the case of `COc1ccc(NC(=O)N(C)C[C@@H]2Oc3ncc(C#CC(C)C)cc3C(=O)N([C@@H](C)CO)C[C@@H]2C)cc1`, the cytotoxicity call was “inactive”.
Consider `COc1ccccc1S(=O)(=O)N(C)C[C@H]1Oc2cc(C#CCC(C)C)ccc2S(=O)(=O)N([C@@H](C)CO)C[C@H]1C`, for which the cytotoxicity call was “active”.
As for `Cc1ccc(-c2ncns2)cc1`, the cytotoxicity call was “inactive”.
Take `COc1ccc(NC(=O)Nc2ccc3c(c2)C(=O)N([C@H](C)CO)C[C@H](C)[C@@H](CN(C)Cc2ccncc2)OCCCC[C@H](C)O3)cc1`: the cytotoxicity call is “inactive”.
In the case of `C[C@@H]1CN([C@@H](C)CO)C(=O)Cc2cc(NC(=O)Nc3cccc4ccccc34)ccc2O[C@H]1CN(C)CC1CCCCC1`, the cytotoxicity call was “inactive”.
Take `C[C@@H]1CN([C@@H](C)CO)C(=O)c2cc(NC(=O)Nc3ccc(F)cc3)ccc2O[C@H]1CN(C)Cc1ccc(-c2ccccc2)cc1`: the cytotoxicity call is “active”.
The result for `O=S1(=O)C[C@H](NCCO)[C@@H](O)C1` reads “inactive”; that for `Cc1ccc(S(=O)(=O)N(C)C[C@@H]2OCCCC[C@H](C)Oc3ccc(NS(=O)(=O)c4ccc(F)cc4)cc3C(=O)N([C@@H](C)CO)C[C@@H]2C)cc1`, “active”; that for `C[C@H](CO)N1C[C@H](C)[C@H](CN(C)S(=O)(=O)c2ccc(F)cc2)Oc2c(NS(=O)(=O)c3ccc(F)cc3)cccc2C1=O`, “inactive”.
Regarding `COc1ccc(-c2cnc3c(c2)C(=O)N([C@@H](C)CO)C[C@H](C)[C@@H](CN(C)C(=O)Cc2ccccn2)O3)cc1`, the cytotoxicity call is “inactive”.
Take `CNC[C@@H]1OCCCC[C@H](C)Oc2ccc(NC(=O)c3ccncc3)cc2C(=O)N([C@@H](C)CO)C[C@@H]1C`: the cytotoxicity call is “inactive”.
In the case of `CC(C)N1C(=O)C[C@@](C(=O)NCCN2CCOCC2)(c2ccc([N+](=O)[O-])cc2)[C@H]1c1ccc(CO)cc1`, the cytotoxicity call was “inactive”.
The result for `C[C@H]1CN([C@@H](C)CO)C(=O)c2cccc(NS(=O)(=O)c3ccc(F)cc3)c2O[C@H]1CN(C)C(=O)Nc1ccc(C(F)(F)F)cc1` reads “inactive”; that for `COc1cccc(S(=O)(=O)Nc2ccc3c(c2)[C@@H]2C[C@@H](CC(=O)NCc4ccccc4F)O[C@H](CO)[C@@H]2O3)c1`, “inactive”.
The result for `Cc1noc(C)c1S(=O)(=O)N(C)C[C@H]1Oc2ccc(NC(=O)C3CC3)cc2CC(=O)N([C@@H](C)CO)C[C@@H]1C` reads “inactive”; that for `C[C@H](CO)N1C[C@H](C)[C@@H](CN(C)Cc2ccncc2)Oc2ccc(NC(=O)Nc3ccc(C(F)(F)F)cc3)cc2C1=O`, “inactive”; that for `C[C@@H]1CN([C@@H](C)CO)C(=O)c2cccc(NS(=O)(=O)c3ccc(F)cc3)c2O[C@H]1CN(C)Cc1ccc(-c2ccccc2)cc1`, “inactive”.
As to `Cc1ccc(Cn2c3ccccc3c3ccccc32)cc1`, the cytotoxicity call is “inactive”.
As to `C[C@@H]1CCCCO[C@H](CN(C)C(=O)Nc2cccc3ccccc23)[C@H](C)CN([C@H](C)CO)C(=O)c2cc(NS(=O)(=O)c3cccs3)ccc2O1`, the cytotoxicity call is “active”.
The result for `COc1cccc([C@@H](N)c2ccccc2)c1` reads “inactive”; that for `C[C@H](CO)N1C[C@H](C)[C@H](CN(C)Cc2ccc(Oc3ccccc3)cc2)Oc2ccc(NC(=O)Cc3ccccc3)cc2CC1=O`, “inactive”; that for `Cc1noc(C)c1NC(=O)N(C)C[C@@H]1Oc2ccc(NC(=O)Nc3ccc(C(F)(F)F)cc3)cc2CC(=O)N([C@H](C)CO)C[C@H]1C`, “inactive”.
The result for `O=C(C[C@@H]1CC[C@H]2[C@@H](COC[C@@H](O)CN2C(=O)c2cccnc2)O1)NCC1CC1` reads “inactive”.
As for `C[C@@H]1CCCCO[C@@H](CN(C)Cc2ccccc2)[C@@H](C)CN([C@H](C)CO)C(=O)c2cc(NC(=O)c3ccccc3)ccc2O1`, the cytotoxicity call was “inactive”.
`CN1CCN(C(=O)C[C@@H]2CC[C@H]3[C@@H](COC[C@@H](O)CN3C(=O)C3CC3)O2)CC1`: the cytotoxicity call is “inactive”.
As for `C[C@@H]1CCCCO[C@@H](CN(C)Cc2ccc3c(c2)OCO3)[C@H](C)CN([C@@H](C)CO)C(=O)c2cc(NC(=O)c3ccccc3)ccc2O1`, the cytotoxicity call was “active”.
The result for `C[C@@H]1CN([C@@H](C)CO)C(=O)c2cc(NC(=O)c3ccccc3)ccc2O[C@@H](C)CCCCO[C@H]1CN(C)S(=O)(=O)c1ccc(Cl)cc1` reads “active”; that for `CO[C@@H]1CN(C)C(=O)c2cc(NC(=O)c3cc(C)on3)ccc2OC[C@@H](C)N(C(=O)C2CCC2)C[C@H]1C`, “inactive”; that for `COc1ccc(COC[C@]23NC(=O)N(C(=O)c4ccccc4)[C@H](c4ccccc4O2)[C@H]3CO[Si](C)(C)C(C)(C)C)cc1`, “inactive”.
In the case of `COc1cc(CO)cc(I)c1O[C@H]1C=C(C(=O)NCCO)C[C@@H](NCc2ccc(F)cc2)[C@@H]1O`, the cytotoxicity call is “inactive”.
For the molecule `Cl.NC[C@H](N)C(=O)O`, the cytotoxicity call was “inactive”.
Take `C[C@H](CO)N1C[C@H](C)[C@H](CN(C)Cc2ccc3c(c2)OCO3)OCCCC[C@H](C)Oc2ccc(NC(=O)Nc3ccc(C(F)(F)F)cc3)cc2C1=O`: the cytotoxicity call was “active”.
Take `COC(=O)[C@@H]1[C@@H](CO)[C@@H]2Cn3c(cccc3=O)[C@@H]2N1C(=O)C1CC1`: the cytotoxicity call was “inactive”.
With `Cc1ccc(S(=O)(=O)N(C)C[C@@H]2OCCCC[C@H](C)Oc3ccc(NC(=O)NC4CCCCC4)cc3C(=O)N([C@H](C)CO)C[C@H]2C)cc1`, the cytotoxicity call is “active”.
In the case of `CC1CC2C3CCC4=CC(=O)C=CC4(C)C3(Cl)C(O)CC2(C)C1(OC(=O)c1ccco1)C(=O)CCl` (centres undefined), the cytotoxicity call is “active”.
`C[C@H](CO)N1C[C@H](C)[C@H](CN(C)C(=O)Nc2cc(F)ccc2F)Oc2cc(/C=C/c3ccccc3)ccc2S1(=O)=O`: the cytotoxicity call was “inactive”.
The result for `COc1ccc(NC(=O)Nc2ccc3c(c2)C(=O)N([C@H](C)CO)C[C@H](C)[C@@H](CN(C)Cc2ccc(C(F)(F)F)cc2)OCCCC[C@H](C)O3)cc1` reads “inactive”; that for `CCCNC(=O)Nc1ccc2c(c1)OC[C@H](C)N(Cc1ccc(-c3ccccn3)cc1)C[C@H](C)[C@H](OC)CN(C)C2=O`, “inactive”.
For `COC1(NC(=O)CSCC#N)C(=O)N2C(C(=O)[O-])=C(CSc3nnnn3C)CSC21.[Na+]` (centres undefined), the cytotoxicity call is “inactive”.
For `O=C(N[C@@H](c1ccccc1)c1ccc2ccccc2n1)C1CCN(Cc2cccc(C(F)(F)F)c2)CC1`, the cytotoxicity call was “inactive”.
The result for `C[C@@H]1CN([C@@H](C)CO)C(=O)c2cccc(NS(=O)(=O)c3cn(C)cn3)c2O[C@@H]1CN(C)S(=O)(=O)c1cccs1` reads “inactive”.

For the origin of these results see the antibiotic and cytotoxicity screens of Wong et al. (2023).
